Measured values from the supplement of paper PMC10849652.
Of roughly 8,800 targets only a part is listed; those with a hit were picked by preference. About 0.5% of all pairs of compound and target were hits.

Assays:
Assay in all cases: log2 fold change, soluble protein after heating vs DMSO (PISA); higher = thermal stabilisation; K562 lysate, 10 uM; active = over 0.2 and 3.5 SD of the protein, either way, in both replicates (recomputed)
[1] = compound: C1=CC=C(C=C1)[C@H](COC2=CC3=C(C=C2)NC(=O)N3)NC(=O)C4=CC=CN(C4=O)CC5=CC(=C(C=C5)F)F
In short: (§1)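 Log-two fold change in thermal stability relative to solvent controls is reported from duplicates. For each sample, crude K562 extract from dounce-homogenised pellets in PBS pH 7.4 with 1 mM MgCl2, at 1 mg/mL protein, was treated with 10 μM compound for 30 min. Aliquots heated for 3 min across 48°C-58°C were pooled, brought to 0.5% NP-40 at 4°C and cleared at 21,000xg for 90 min. The supernatant was quantified by TMTpro 16plex LC-MS/MS with channel sums equalised.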

[2] = compound: CC1=C(SC2=C1C(=N[C@H](C3=NN=C(N32)C)CC(=O)N)C4=CC=C(C=C4)Cl)C
In short: as §1

[3] = compound: CC1=C2C(=CC=C1)N=C(N(C2=O)C3=CC=CC=C3C)CN4C=NC5=C(N=CN=C54)N
In short: as §1

[4] = compound: Cc1sc2c(c1C)C(c1ccc(Cl)cc1)=N[C@@H](CC(=O)OC(C)(C)C)c1nnc(C)n1-2
In short: as §1

[5] = compound: c1ccc([C@@H]2C[C@H]2NC2CCNCC2)cc1
In short: as §1

Measured: log2 fold change

TUBA1C (UniProt Q9BQE3)
inactive: [1] 0.043 | [2] 0.03 | [3] 0.023 | [4] 0.003 | [5] -0.006

TXNRD2 (UniProt Q9NNW7)
inactive: [1] 0.023 | [2] -0.015 | [3] -0.048 | [4] -0.042 | [5] 0.006

TBC1D2B (UniProt Q9UPU7)
inactive: [1] -0.024 | [2] 0.139 | [3] -0.048 | [4] -0.065 | [5] -0.008

TESC (UniProt Q96BS2)
UniProt Q96BS2, sequence (Q96BS2 whole entry, looked up): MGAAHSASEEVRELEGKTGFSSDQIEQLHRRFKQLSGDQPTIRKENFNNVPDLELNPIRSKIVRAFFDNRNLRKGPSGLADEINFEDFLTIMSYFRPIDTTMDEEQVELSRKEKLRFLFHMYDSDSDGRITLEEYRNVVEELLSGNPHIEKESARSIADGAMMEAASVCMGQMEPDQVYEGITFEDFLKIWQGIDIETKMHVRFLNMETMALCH
inactive: [1] 0.034 | [2] -0.131 | [3] -0.001 | [4] 0.004 | [5] 0.016

TTL (UniProt Q8NG68)
UniProt Q8NG68, sequence (Q8NG68 whole entry, looked up): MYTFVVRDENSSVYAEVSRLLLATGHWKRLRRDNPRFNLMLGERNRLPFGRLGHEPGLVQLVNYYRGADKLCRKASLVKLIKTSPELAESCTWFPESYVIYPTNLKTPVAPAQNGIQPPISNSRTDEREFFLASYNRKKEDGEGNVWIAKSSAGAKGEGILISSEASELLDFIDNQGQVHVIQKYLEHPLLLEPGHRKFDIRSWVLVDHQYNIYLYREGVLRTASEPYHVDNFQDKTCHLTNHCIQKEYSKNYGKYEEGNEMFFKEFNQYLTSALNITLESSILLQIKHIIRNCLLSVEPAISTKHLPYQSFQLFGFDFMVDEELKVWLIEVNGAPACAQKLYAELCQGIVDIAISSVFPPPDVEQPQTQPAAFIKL
inactive: [1] 0.004 | [2] -0.029 | [3] 0.145 | [4] 0.014 | [5] 0.104

TJP1 isoform 2 (UniProt Q07157)
inactive: [1] 0.048 | [2] 0.02 | [3] 0 | [4] 0.061 | [5] -0.009

THEMIS2 (UniProt Q5TEJ8)
UniProt Q5TEJ8, sequence (Q5TEJ8 whole entry, looked up): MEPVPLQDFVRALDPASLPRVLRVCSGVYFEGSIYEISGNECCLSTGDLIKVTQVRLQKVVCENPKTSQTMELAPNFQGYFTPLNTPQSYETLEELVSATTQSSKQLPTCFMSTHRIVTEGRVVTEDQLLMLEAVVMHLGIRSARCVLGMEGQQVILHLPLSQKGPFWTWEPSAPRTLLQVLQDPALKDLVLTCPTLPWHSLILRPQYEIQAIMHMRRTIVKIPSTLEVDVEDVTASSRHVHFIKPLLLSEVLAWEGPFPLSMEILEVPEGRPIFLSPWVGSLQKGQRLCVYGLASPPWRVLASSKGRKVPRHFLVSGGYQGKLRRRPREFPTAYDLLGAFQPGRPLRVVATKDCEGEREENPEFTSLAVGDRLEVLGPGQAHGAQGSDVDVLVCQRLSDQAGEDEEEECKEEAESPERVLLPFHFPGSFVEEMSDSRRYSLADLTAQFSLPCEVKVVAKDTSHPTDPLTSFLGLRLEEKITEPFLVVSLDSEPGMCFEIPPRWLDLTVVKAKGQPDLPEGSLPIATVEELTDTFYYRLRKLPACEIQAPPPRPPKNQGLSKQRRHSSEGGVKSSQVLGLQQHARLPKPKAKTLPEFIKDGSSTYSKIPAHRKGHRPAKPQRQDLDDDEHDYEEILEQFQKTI
inactive: [1] 0.046 | [2] 0 | [3] 0.019 | [4] 0.052 | [5] -0.054

UFM1 (UniProt P61960)
inactive: [1] 0.015 | [2] -0.085 | [3] -0.103 | [4] -0.019 | [5] 0.297

TBL3 (UniProt Q12788)
inactive: [1] 0.024 | [2] 0.003 | [3] -0.014 | [4] -0.014 | [5] 0.014

TRA2A (UniProt Q13595)
inactive: [1] -0.076 | [2] 0.065 | [3] 0.034 | [4] -0.054 | [5] 0.004

UCHL5 isoform 3 (UniProt Q9Y5K5)
inactive: [1] -0.001 | [2] 0.033 | [3] 0.01 | [4] 0.015 | [5] 0.029

UBA1 (UniProt P22314)
inactive: [1] -0.018 | [2] 0.043 | [3] 0 | [4] 0.045 | [5] 0.04

TRAPPC6A isoform 2 (UniProt O75865)
inactive: [1] 0.025 | [2] 0.046 | [3] -0.043 | [4] -0.003 | [5] 0.014

UBE3C (UniProt Q15386)
inactive: [1] -0.027 | [2] -0.04 | [3] 0.127 | [4] 0.066 | [5] 0.039

TRIM23 (UniProt P36406)
UniProt P36406, sequence (P36406 whole entry, looked up): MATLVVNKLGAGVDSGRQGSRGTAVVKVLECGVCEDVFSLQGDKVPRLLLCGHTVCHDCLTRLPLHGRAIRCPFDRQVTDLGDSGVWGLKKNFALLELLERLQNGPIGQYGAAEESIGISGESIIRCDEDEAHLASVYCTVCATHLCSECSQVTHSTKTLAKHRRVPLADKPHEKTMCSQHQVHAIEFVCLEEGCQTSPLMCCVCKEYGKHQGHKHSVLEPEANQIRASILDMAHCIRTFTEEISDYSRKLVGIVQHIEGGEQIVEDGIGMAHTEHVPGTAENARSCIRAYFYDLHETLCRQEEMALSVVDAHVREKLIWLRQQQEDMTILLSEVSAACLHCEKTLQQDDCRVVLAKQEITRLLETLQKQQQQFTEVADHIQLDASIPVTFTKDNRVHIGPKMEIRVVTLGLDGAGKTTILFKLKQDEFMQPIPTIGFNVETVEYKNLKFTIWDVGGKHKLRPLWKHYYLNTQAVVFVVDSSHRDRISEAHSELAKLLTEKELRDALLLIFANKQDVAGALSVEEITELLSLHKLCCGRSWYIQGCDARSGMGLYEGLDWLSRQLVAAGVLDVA
inactive: [1] 0.036 | [2] -0.05 | [3] 0.052 | [4] 0.034 | [5] -0.275

TROAP (UniProt Q12815)
inactive: [1] -0.008 | [2] 0.12 | [3] 0.024 | [4] 0.057 | [5] 0.096

THADA (UniProt Q6YHU6)
inactive: [1] -0.028 | [2] -0.016 | [3] 0.069 | [4] 0.007 | [5] 0.028

TCF3 (UniProt P15923)
inactive: [1] -0.029 | [2] 0.006 | [3] -0.004 | [4] -0.032 | [5] -0.08

TUBGCP5 (UniProt Q96RT8)
inactive: [1] -0.209 | [2] 0.088 | [3] 0.039 | [4] -0.093 | [5] 0.071

TK1 (UniProt P04183)
inactive: [1] 0.006 | [2] 0.037 | [3] -0.017 | [4] -0.045 | [5] -0.116

TRIM11 (UniProt Q96F44)
inactive: [1] 0.028 | [2] 0.035 | [3] 0.04 | [4] -0.011 | [5] -0.001

TCP11L1 (UniProt Q9NUJ3)
inactive: [1] -0.023 | [2] -0.031 | [3] -0.02 | [4] -0.021 | [5] -0.095

UBXN10 (UniProt Q96LJ8)
inactive: [1] -0.032 | [2] 0.048 | [3] 0.056 | [4] 0.095 | [5] 0.022

TPP2 (UniProt Q5VZU9)
inactive: [1] 0.004 | [2] -0.117 | [3] 0.001 | [4] 0.034 | [5] -0.08

TTC27 (UniProt Q6P3X3)
inactive: [1] -0.039 | [2] -0.021 | [3] 0.028 | [4] -0.019 | [5] 0.032

TTI2 (UniProt Q6NXR4)
inactive: [1] -0.044 | [2] 0.009 | [3] 0.033 | [4] -0.035 | [5] 0.024

UBXN2B (UniProt Q14CS0)
inactive: [1] 0.028 | [2] -0.03 | [3] 0.019 | [4] 0.042 | [5] 0.014

TRAPPC9 isoform 2 (UniProt Q96Q05)
inactive: [1] 0.001 | [2] 0.05 | [3] 0 | [4] 0.055 | [5] -0.042

TUBB6 (UniProt Q9BUF5)
inactive: [1] -0.005 | [2] 0.033 | [3] 0.02 | [4] 0.017 | [5] 0.027

UBR3 isoform 4 (UniProt Q6ZT12)
UniProt Q6ZT12, sequence (Q6ZT12 whole entry, looked up): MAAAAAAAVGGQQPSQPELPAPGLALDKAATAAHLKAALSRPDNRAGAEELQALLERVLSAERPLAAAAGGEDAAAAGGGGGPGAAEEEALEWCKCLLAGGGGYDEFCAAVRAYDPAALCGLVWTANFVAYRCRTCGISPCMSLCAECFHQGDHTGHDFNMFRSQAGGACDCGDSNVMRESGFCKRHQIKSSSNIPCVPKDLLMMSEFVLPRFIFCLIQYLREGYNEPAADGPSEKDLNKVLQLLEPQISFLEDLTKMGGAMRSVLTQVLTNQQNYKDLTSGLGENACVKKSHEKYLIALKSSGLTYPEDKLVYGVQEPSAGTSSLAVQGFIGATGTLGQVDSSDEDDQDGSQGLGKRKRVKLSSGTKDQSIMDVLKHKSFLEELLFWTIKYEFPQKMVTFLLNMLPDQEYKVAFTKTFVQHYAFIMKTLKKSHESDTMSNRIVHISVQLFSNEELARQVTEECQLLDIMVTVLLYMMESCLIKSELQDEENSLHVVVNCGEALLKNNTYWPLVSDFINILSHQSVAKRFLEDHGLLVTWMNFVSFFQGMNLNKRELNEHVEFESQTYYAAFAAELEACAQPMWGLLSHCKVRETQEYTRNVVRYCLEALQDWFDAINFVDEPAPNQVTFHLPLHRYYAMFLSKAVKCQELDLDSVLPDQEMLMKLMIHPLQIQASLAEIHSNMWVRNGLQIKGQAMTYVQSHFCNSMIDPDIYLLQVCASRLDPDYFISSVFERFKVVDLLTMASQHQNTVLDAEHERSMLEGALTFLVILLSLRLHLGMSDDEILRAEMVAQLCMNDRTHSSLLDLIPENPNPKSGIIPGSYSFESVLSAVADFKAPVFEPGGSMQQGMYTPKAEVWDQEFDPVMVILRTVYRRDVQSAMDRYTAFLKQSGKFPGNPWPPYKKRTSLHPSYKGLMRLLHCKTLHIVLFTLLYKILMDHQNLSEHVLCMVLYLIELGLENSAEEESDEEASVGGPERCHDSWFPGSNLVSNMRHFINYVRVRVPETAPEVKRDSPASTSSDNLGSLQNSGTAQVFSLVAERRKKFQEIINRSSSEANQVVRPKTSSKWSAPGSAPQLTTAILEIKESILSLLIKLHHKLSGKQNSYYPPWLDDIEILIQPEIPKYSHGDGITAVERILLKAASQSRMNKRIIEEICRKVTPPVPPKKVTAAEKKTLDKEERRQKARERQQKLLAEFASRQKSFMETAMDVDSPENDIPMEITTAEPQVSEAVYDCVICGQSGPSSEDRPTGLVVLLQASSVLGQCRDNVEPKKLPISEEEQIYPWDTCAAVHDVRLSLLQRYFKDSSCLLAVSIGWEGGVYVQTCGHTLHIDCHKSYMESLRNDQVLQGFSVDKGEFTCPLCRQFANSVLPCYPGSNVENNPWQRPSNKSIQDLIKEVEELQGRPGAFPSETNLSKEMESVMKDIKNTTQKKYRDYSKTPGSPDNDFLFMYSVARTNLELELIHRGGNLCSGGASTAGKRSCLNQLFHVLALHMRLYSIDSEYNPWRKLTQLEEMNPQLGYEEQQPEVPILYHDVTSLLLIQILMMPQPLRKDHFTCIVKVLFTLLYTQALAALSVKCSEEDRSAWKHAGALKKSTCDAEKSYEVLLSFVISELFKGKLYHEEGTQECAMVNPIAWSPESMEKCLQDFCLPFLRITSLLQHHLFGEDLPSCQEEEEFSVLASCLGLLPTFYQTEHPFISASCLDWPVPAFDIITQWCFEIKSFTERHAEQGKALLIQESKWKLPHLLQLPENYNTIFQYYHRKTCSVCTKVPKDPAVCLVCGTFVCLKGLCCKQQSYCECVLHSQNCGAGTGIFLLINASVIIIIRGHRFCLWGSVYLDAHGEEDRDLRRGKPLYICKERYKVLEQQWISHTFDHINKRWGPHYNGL
inactive: [1] -0.027 | [2] -0.032 | [3] 0.009 | [4] -0.016 | [5] 0.076

TSPAN13 (UniProt O95857)
inactive: [1] 0.076 | [2] 0.025 | [3] -0.048 | [4] 0.187 | [5] -0.131

TRMT12 (UniProt Q53H54)
inactive: [1] 0.104 | [2] -0.023 | [3] -0.007 | [4] -0.061 | [5] 0.076

TRIM33 isoform 2 (UniProt Q9UPN9)
inactive: [1] 0.003 | [2] 0.009 | [3] 0.022 | [4] 0.011 | [5] 0.005

UBE3B (UniProt Q7Z3V4)
inactive: [1] -0.085 | [2] -0.144 | [3] -0.047 | [4] -0.045 | [5] 0.078

TMOD1 (UniProt P28289)
inactive: [1] -0.003 | [2] 0.021 | [3] 0.043 | [4] 0.017 | [5] 0.002

TLK1 isoform 2 (UniProt Q9UKI8)
inactive: [1] 0.005 | [2] -0.02 | [3] -0.026 | [4] -0.025 | [5] -0.072

TMEM87A (UniProt Q8NBN3)
inactive: [1] 0.066 | [2] -0.014 | [3] -0.011 | [4] -0.011 | [5] -0.128

TRADD (UniProt Q15628)
inactive: [1] -0.051 | [2] -0.016 | [3] 0.112 | [4] 0.05 | [5] 0.033

TUBB4B (UniProt P68371)
inactive: [1] 0.001 | [2] 0.03 | [3] 0.018 | [4] 0.042 | [5] 0.049

TRAPPC12 (UniProt Q8WVT3)
inactive: [1] 0.005 | [2] -0.016 | [3] -0.023 | [4] 0.003 | [5] 0.015

TTC4 (UniProt O95801)
inactive: [1] -0.018 | [2] -0.003 | [3] 0.001 | [4] 0.033 | [5] -0.013

TCAF2 (UniProt A6NFQ2)
inactive: [1] 0.159 | [2] 0.091 | [3] 0.027 | [4] 0.007 | [5] 0.042

TUBB3 (UniProt Q13509)
inactive: [1] 0.014 | [2] -0.005 | [3] 0.008 | [4] 0.008 | [5] 0.01

UBE4A isoform 2 (UniProt Q14139)
inactive: [1] -0.016 | [2] -0.041 | [3] 0.003 | [4] 0.043 | [5] 0.051

TTC12 isoform 2 (UniProt Q9H892)
inactive: [1] -0.123 | [2] -0.131 | [3] 0.033 | [4] 0.044 | [5] 0.058

TRAF2 isoform 2 (UniProt Q12933)
inactive: [1] -0.006 | [2] 0.005 | [3] -0.005 | [4] -0.002 | [5] -0.015

UFSP2 (UniProt Q9NUQ7)
inactive: [1] 0.059 | [2] 0 | [3] 0.057 | [4] -0.04 | [5] 0.022

TRIM65 (UniProt Q6PJ69)
inactive: [1] 0.051 | [2] -0.085 | [3] -0.016 | [4] 0.012 | [5] 0.039

TBC1D20 isoform 3 (UniProt Q96BZ9)
inactive: [1] -0.08 | [2] -0.07 | [3] 0.005 | [4] -0.007 | [5] 0.015

TNIK isoform 4 (UniProt Q9UKE5)
UniProt Q9UKE5, sequence (Q9UKE5 whole entry, looked up): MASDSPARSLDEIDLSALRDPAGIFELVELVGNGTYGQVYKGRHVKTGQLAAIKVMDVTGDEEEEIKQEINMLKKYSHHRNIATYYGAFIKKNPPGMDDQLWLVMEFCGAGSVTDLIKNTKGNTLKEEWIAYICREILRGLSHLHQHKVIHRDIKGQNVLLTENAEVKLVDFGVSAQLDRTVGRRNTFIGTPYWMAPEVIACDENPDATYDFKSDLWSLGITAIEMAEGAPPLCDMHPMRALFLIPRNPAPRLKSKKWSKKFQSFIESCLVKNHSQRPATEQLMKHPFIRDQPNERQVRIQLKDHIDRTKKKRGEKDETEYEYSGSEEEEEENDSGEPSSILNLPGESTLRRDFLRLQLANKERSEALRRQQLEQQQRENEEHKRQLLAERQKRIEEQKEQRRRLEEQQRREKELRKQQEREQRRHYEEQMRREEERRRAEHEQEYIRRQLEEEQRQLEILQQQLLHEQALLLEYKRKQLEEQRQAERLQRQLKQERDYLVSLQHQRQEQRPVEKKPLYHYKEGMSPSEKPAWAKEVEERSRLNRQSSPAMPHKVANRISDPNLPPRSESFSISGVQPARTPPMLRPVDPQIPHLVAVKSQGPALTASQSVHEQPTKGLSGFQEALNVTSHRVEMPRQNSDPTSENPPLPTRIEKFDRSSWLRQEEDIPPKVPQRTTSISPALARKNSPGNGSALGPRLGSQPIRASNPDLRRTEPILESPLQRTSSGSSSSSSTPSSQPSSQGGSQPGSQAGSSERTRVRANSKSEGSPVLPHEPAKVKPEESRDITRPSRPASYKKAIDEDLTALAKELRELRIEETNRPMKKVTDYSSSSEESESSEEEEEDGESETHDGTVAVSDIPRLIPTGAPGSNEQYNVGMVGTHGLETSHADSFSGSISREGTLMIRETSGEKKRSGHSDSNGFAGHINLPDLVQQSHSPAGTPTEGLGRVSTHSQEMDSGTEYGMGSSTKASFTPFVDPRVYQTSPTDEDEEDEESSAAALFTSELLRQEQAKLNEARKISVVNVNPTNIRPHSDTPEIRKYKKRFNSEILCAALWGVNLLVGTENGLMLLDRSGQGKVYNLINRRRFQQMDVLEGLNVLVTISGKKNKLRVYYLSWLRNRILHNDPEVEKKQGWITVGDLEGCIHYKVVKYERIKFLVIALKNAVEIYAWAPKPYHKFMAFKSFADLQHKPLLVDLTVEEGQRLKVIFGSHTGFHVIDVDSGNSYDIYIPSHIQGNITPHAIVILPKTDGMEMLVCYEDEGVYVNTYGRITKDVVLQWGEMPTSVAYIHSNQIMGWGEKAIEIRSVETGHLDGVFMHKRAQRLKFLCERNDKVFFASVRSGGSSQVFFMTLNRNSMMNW
inactive: [1] 0.015 | [2] -0.002 | [3] -0.017 | [4] -0.032 | [5] -0.076

UBR4 (UniProt Q5T4S7)
inactive: [1] -0.012 | [2] -0.008 | [3] 0.012 | [4] 0.012 | [5] -0.003

UCHL5 (UniProt Q5LJA9)
inactive: [1] 0.002 | [2] -0.059 | [3] -0.022 | [4] -0.251 | [5] 0.133
